Inconclusive results are not listed. A call without a number means that no potency is given here. Calls of active or inactive are those of the source. Calls come from the whole dose curve; as a rule, active = well fitted cell-killing curve with a large enough effect in the repeat runs; inconclusive = weak or mixed curves, or effect the other way; inactive = no such curve, though single readings can be large or run the other way.
Potency is the fitted concentration of half-maximal effect.

The assay can be described thus: Caspase-3/7 induction in CHO-K1 cells by small molecules, qHTS cell viability counter screen (AID 1346979). Note: nearly all actives have a fitted effect of over 35% in size. As to conditions: CellTiter-Fluor fluorescence, 17 h; series mostly up to 92.4 µM. An excerpt:
National Center for Advancing Translational Sciences [NCATS]
NIH Chemical Genomics Center [NCGC]
U.S. Environmental Protection Agency [EPA]
National Institutes of Environmental Health Sciences [NIEHS]
National Toxicology Program [NTP]
U.S. Food and Drug Administration [FDA]
Apoptosis is a process of programmed cell death and plays a central role in the development of multicellular organisms. It is a highly regulated process and induces cell death by activating caspases, which are the members of cysteine aspartic acid-specific protease (caspase) family. Caspases involved in apoptosis are classified by their mechanism of action as initiator caspases (caspase-2, -8, -9 and -10) and executioner caspases (caspase-3, -6, and -7). Inhibition of apoptosis results in number of cancers, autoimmune diseases, inflammatory diseases and viral infection. To identify small molecule compounds that induce apoptosis, a homogeneous, luminescent Caspase-Glo 3/7 assay was used. Wild type CHO-K1 cells were used to screen Tox21 libraries for identifying caspase-3/7 activity inducers. Also cytotoxicity of the compounds was tested in parallel by measuring the cell viability using CellTiter-Fluor assay system in the same wells.
Tox21 Assay Protocol Summary:
CHO-K1 cells were dispensed at 1,500 per well in 5uL of culture medium into white solid bottom 1536-well plates (Corning Life Sciences, Corning, NY) using a Multidrop Combi (Thermo Scientific, Waltham, MA) dispenser. The assay plates were incubated at 37 C and 5% CO2 for 5hr, and then 23nL of compounds dissolved in DMSO and positive control were transferred using a Pintool station (Wako, San Diego, CA). The assay plates were incubated at 37C and 5% CO2 for 17hr. For cytotoxicity read, after 16hr incubation at 37C, 1uL CellTiter-Fluor reagent (Promega Corporation, Madison, WI) was added to each well of the assay plates using Flying Reagent Dispenser (FRD, Aurora Discovery, San Diego, CA). After 1hr incubation at 37C and 5% CO2, the fluorescence signal was quantified using a ViewLux plate reader (PerkinElmer, Shelton, CT).
`CC(C)CC(C)CC(C)CC(C)COC(=O)c1ccccc1C(=O)OCC(C)CC(C)CC(C)CC(C)C` (stereo not given): the Potency entry was “inactive”.

Consider `CN(C)CCOCCO`, for which the Potency result was “inactive”.

In the case of `CCCC/C=C/C=C\C=O`, the Potency entry was “inactive”.

Take `COc1ccc(C2CNC(=O)C2)cc1OC1CCCC1` (stereo not given): the Potency entry is “inactive”.

Turning to `CO[C@@H]1[C@@H](OC(N)=O)[C@@H](O)[C@H](Oc2ccc3c(O)c(NC(=O)c4ccc(O)c(CC=C(C)C)c4)c(=O)oc3c2C)OC1(C)C`, the Potency entry was “inactive”.

On to `COC(=O)CCc1ccc(OCC(O)CNC(C)C)cc1` (stereo not given), for which the Potency entry is “inactive”.

Regarding `C=C(C)C(=O)OCCNC(C)(C)C`, the Potency entry is “inactive”.

Consider `CC(C)CCCCOC(=O)c1ccccc1C(=O)OCCCCC(C)C`, for which the Potency result is “inactive”.

Consider `Nc1ccc2cc(S(=O)(=O)O)cc(O)c2c1`, for which the Potency was 54.2 µM (active).

Take `CCOC(=O)c1ncn2c1CN(C)C(=O)c1cc(F)ccc1-2`: the Potency entry is “inactive”.

For the compound `COc1ccc2c(c1OC)C(=O)O[C@@H]2[C@H]1c2c(cc3c(c2OC)OCO3)CCN1C`, the Potency is 13.3 µM (active).

Turning to `CC(C)C(=O)OCCc1ccccc1`, the Potency result is “inactive”.

Turning to `CC(=C(CCOC(=O)C(C)C)SSC(CCOC(=O)C(C)C)=C(C)N(C=O)Cc1cnc(C)nc1N)N(C=O)Cc1cnc(C)nc1N`, the Potency result is “inactive”.

Turning to `O=C(OCc1ccccc1)C(=O)OCc1ccccc1`, the Potency result is “inactive”.

`O=C1c2ccccc2C(=O)c2cc(S(=O)(=O)O)ccc21`: the Potency result was “inactive”.

`BrCc1cccc(Oc2ccccc2)c1`: the Potency result was “inactive”.

Take `CCCC/C=C\CCCCCCCCCC=O`: the Potency entry was “inactive”.

With `CCC(C)NC(N)=O` (stereo not given), the Potency result was “inactive”.

Regarding `COC(=O)C1CC(=O)C(C(=O)OC)CC1=O` (stereo not given), the activity change, negative = cytotoxicity was 8.06% [at 8.39 µM] (inactive).

Regarding `C[C@@H](Oc1ccc(CNC(=O)c2cccnc2Oc2ccc3c(c2)OCO3)c(F)c1)C(=O)O`, the Potency result is “inactive”.

Take `Cc1ccc2c(c1)OCC(=O)CO2`: the Potency entry was “inactive”.

For the compound `CCNC(=O)C1CC(C)CCC1C(C)C` (stereo not given), the Potency entry is “inactive”.

For the compound `COC(=O)CCCCCCCC(=O)OC`, the Potency result is “inactive”.

Turning to `O=C(O)c1ccc(Cl)cc1Cl`, the Potency result was “inactive”.

Regarding `O=C(CS(=O)Cc1ccco1)NC/C=C\COc1cc(CN2CCCCC2)ccn1` (stereo not given), the Potency entry is “inactive”.

On to `CCCCC(CC)COCCO` (stereo not given), for which the Potency entry was “inactive”.

`CN=C(NC#N)Nc1ccc(C2=NNC(=O)CC2C)cc1` (stereo not given): the Potency entry was “inactive”.

Take `NC(CO)C(=O)NNCc1ccc(O)c(O)c1O` (stereo not given): the Potency result is “inactive”.

Take `COC(=O)[C@@H]1[C@H]2C[C@H]3c4[nH]c5ccccc5c4CCN3C[C@@H]2CC[C@@H]1O`: the Potency entry was “inactive”.

Regarding `OCCC(F)(F)C(F)(F)C(F)(F)C(F)(F)C(F)(F)C(F)(F)C(F)(F)C(F)(F)F`, the Potency entry is “inactive”.

For `CC1(C)S[C@@H]2[C@H](N=CN3CCCCCC3)C(=O)N2[C@H]1C(=O)O`, the Potency result is “inactive”.

`CCCCNC1CC(C)(C)NC(C)(C)C1`: the Potency result is “inactive”.

In the case of `ClCCCl`, the Potency entry is “inactive”.

In the case of `O=C(O)C(=O)Cc1ccccc1`, the Potency result was “inactive”.

`CCCCCCOC(=O)CC`: the Potency result is “inactive”.

In the case of `CCC(C=O)CC`, the Potency result is “inactive”.

In the case of `COc1cc2c(cc1OC)[C@@H]1CC(=O)[C@@H](CC(C)C)CN1CC2`, the Potency result was “inactive”.

On to `O=S(=O)(O)c1ccc2cc(O)c(S(=O)(=O)O)cc2c1`, for which the Potency result was “inactive”.

As to `CC(C(=O)O)c1ccc2c(c1)CC(=O)c1ccccc1S2` (stereo not given), the Potency entry was “inactive”.

For the compound `CC1=C(C(=O)O)N2C(=O)[C@@H](NC(=O)[C@H](N)c3ccc(O)cc3)[C@H]2SC1`, the Potency entry was “inactive”.

For the origin of these results see PubChem BioAssay (Tox21).
